Source: PubChem BioAssay AID1835 (Johns Hopkins Ion Channel Center, 2009)
In all, about 2,400 compounds went through this assay and about 750 (31%) were called active.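 Rule for the calls: active = median signal gain over dofetilide-blocked control wells reaching their mean plus 3 SD, so readout 1 at least 0; inactive = the rest.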 Some of the results follow.

Molecular target: Voltage-gated inwardly rectifying potassium channel KCNH2 (Homo sapiens) (UniProt Q12809)
Assay: hERG protection against dofetilide inhibition, confirmation, cell-based, thallium flux, duplicate retest, dofetilide IC70 (AID 1835)
Settings: hERG cell line, FluxOR thallium flux, dofetilide-blocked; at 10 µM; stronger effect = higher value

Sequence of Voltage-gated inwardly rectifying potassium channel KCNH2 (Homo sapiens) (Q12809 whole entry, looked up): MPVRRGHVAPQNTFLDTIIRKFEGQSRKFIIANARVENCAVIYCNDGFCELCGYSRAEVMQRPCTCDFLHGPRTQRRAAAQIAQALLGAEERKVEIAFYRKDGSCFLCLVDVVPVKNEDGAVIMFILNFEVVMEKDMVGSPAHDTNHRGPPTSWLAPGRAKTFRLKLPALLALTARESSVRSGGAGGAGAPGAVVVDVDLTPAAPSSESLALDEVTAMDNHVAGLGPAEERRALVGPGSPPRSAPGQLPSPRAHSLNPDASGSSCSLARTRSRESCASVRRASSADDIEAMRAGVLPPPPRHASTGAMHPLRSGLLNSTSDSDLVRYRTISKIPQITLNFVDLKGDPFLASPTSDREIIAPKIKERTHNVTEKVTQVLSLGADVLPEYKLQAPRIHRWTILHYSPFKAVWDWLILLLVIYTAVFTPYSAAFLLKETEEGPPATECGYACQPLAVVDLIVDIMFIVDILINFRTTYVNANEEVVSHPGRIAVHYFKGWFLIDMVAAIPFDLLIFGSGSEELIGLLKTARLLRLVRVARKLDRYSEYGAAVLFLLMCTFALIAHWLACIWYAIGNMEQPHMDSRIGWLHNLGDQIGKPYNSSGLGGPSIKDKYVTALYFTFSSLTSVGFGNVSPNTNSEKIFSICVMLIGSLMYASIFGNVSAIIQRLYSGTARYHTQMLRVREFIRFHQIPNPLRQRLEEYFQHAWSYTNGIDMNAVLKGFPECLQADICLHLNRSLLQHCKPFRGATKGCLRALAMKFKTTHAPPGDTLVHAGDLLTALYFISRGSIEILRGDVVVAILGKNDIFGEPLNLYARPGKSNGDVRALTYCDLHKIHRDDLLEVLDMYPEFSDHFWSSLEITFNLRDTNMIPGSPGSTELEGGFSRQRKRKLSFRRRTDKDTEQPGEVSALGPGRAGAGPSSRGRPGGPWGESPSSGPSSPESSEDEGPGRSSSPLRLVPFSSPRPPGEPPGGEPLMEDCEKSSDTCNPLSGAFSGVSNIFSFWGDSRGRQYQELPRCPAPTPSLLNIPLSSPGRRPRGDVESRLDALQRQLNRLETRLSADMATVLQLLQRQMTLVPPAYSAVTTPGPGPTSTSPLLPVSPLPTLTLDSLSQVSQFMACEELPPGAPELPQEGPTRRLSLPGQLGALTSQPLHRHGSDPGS

SMILES | activity increase over dofetilide control, less the hit threshold
CCOC(=O)c1sc(NC(=S)NC(=O)c2cccc(OC)c2)nc1C | 7% (active)
Cc1ccc(Cn2c(O)c(N=NC(=S)Nc3ccccc3F)c3ccccc32)cc1 | -13% (inactive)
Cc1c(OC(C(=O)O)c2ccccc2)ccc2c(-c3ccccc3)cc(=O)oc12 (centres undefined) | -3% (inactive)
CCOC(=O)C(=CNc1cc(C)nn1C(C)(C)C)C(=O)OCC | 2% (active)
COc1ccc(NC(=O)C(=O)NNC(=O)c2ccc(Cl)cc2Cl)cc1 | 59% (active)
CCOc1ccc(-n2cnc3sc(C)c(C)c3c2=O)cc1 | -13% (inactive)
O=C(Cn1cncn1)c1ccccc1Br | -24% (inactive)
CCOC(=O)C1=C(Cn2cnc3ccccc32)NC(=O)NC1c1cc(C)ccc1C (centres undefined) | -10% (inactive)
O=C(NC(=S)Nc1nc(-c2ccc([N+](=O)[O-])cc2)cs1)c1ccco1 | 16% (active)
COc1ccc(Cl)cc1N(C)C(=O)CCNC(=O)Cn1cnc2ccccc2c1=O | -11% (inactive)
CC(C)[C@H](NC(=O)c1ccco1)C(=O)OCC(=O)Nc1cccc(F)c1 | -12% (inactive)
CC(C)(C)OC(=O)C(Cl)(C(=O)OC(C)(C)C)c1ccc2nnnn2n1 | -27% (inactive)
COC(=O)c1c(NC(=O)c2ccco2)sc2c1C(C(=O)OC)CC2 (centres undefined) | -18% (inactive)
COc1ccc(OC)c(NC(=O)C(=O)NNC(=O)c2cccs2)c1 | 8% (active)
CCC(NS(=O)(=O)c1cn(C)nc1C)c1ccccc1 (centres undefined) | -8% (inactive)
O=C(Nc1cccnc1)c1cc(-c2cccs2)on1 | -16% (inactive)
CCOC(=O)c1sc(NC(=S)NC(=O)c2ccc(OC)cc2)nc1C | -2% (inactive)
Cc1cc2ccccn2c1C(=S)NC(=O)c1ccccc1 | 50% (active)
Cc1ccc(C(=O)CC(=O)c2ccc(C)cc2O)cc1 | -1% (inactive)
CCn1c(=S)[nH]c2sc3c(c2c1=O)CCCCC3 | 107% (active)
C=CCc1cccc(C2Nc3ccccc3C(=O)N2O)c1O (centres undefined) | 1% (active)
O=C(NCc1ccco1)C1CCN(C(=O)Cc2ccccc2)CC1 | -7% (inactive)
Cc1ccc(C(=O)NC(=S)N(C)C2CCCCC2)cc1 | 27% (active)
C=C(C)CSc1nc(N)cc(=O)[nH]1 | -4% (inactive)
NC(=O)C1CCN(C(=O)c2cc3c(s2)CCCC3)CC1 | 9% (active)
O=C1NC(=S)SC1=C1CCCCCC1 | 53% (active)

SMILES | activity increase over dofetilide control, less the hit threshold
S=c1[nH]cc(Cc2ccccc2)s1 | -5% (inactive)
CCOC(=O)c1nc(C)n(-c2ccc(Cl)cc2)n1 | -1% (inactive)
CN(C(=S)NC(=O)c1ccccc1)C1CCCCC1 | 16% (active)
S=C(N/N=C/c1cccc2ccccc12)Nc1cccc(Cl)c1 | -8% (inactive)
Fc1cccc(/C=N/Nc2ccc3ccccc3n2)c1 | -7% (inactive)
O=C(COc1ccc(Cl)cc1Cl)Nc1cccnc1 | -2% (inactive)
S=c1[nH]c2cc(Cl)ccc2s1 | 93% (active)
Cc1cc(F)c(F)c(C(=O)N2CCOCC2)c1 | -17% (inactive)
Cc1cc(N2C(=O)C(O)=C(C(=O)c3cccs3)C2c2ccccc2)no1 (centres undefined) | -11% (inactive)
CSc1ccccc1C(=O)NCc1ccc(C)cc1 | -16% (inactive)
O=C(NC(=S)N1CCc2ccccc21)c1ccccc1Cl | 53% (active)
COc1ccc(C(=O)CC(=O)C(=O)Nc2ccc(Cl)cc2)cc1 | 9% (active)
Cc1cc(Br)c(NC(=O)COC(=O)C2CC2C)c(Br)c1 (centres undefined) | -11% (inactive)
CC12CN3CC(C)(CN(C1)C3c1ccc3c(c1)OCO3)C2=O (centres undefined) | -8% (inactive)
Cc1nonc1OCCNc1ccc([N+](=O)[O-])cc1 | -2% (inactive)
CCOC(=O)c1cc2c(nc1NC(=S)NCc1ccccc1)CCCC2 | -1% (inactive)
Cc1cccc(N=Cc2cc(Br)cc(Cl)c2O)c1 | 5% (active)
CC(C)OC(=O)c1c2nc3ccccc3nc2n2c1[nH]c(=O)c1ccccc12 | 85% (active)
COC(=O)c1sccc1NC(=S)NCc1ccc(Cl)cc1 | 19% (active)
O=C(Nc1nnc(SCC(=O)N2CCCCC2)s1)C1CCCCC1 | -18% (inactive)
C/C(=N\NC(=S)Nc1cccc(C)c1)c1ccco1 | -26% (inactive)
O=C(NC(=S)NCCC1=CCCCC1)c1ccco1 | 50% (active)
Cc1ccc(C(=O)Nc2nc(=O)n(C)s2)cc1 | -1% (inactive)
CC1CN(S(=O)(=O)c2ccc(-c3nc4ccccc4s3)cc2)CC(C)O1 (centres undefined) | 7% (active)
Cc1cc(N2CCN(C)CC2)nc(N2CCOCC2)n1 | -6% (inactive)
Cc1nn(-c2ccc(Cl)cc2)c2sc(C(=O)c3c(N)n(C)c(=O)n(C)c3=O)cc12 | 67% (active)

SMILES | activity increase over dofetilide control, less the hit threshold
O=[N+]([O-])c1ccccc1OCCNCc1ccccc1 | 9% (active)
O=C1C(=O)N(CCN2CCOCC2)C(c2cccnc2)/C1=C(/O)c1ccc(Cl)cc1 (centres undefined) | -8% (inactive)
Oc1ccc(N2CCN(C(c3cccnc3)c3nnnn3Cc3ccccc3)CC2)cc1 (centres undefined) | 0% (inactive)
CCc1nnc(NS(=O)(=O)c2ccc(NC(=S)NC(=O)/C=C/c3ccc(OC)cc3)cc2)s1 | -4% (inactive)
CCOC(=O)C(=CNc1cc(C)ccn1)C(=O)OCC | 10% (active)
COc1cc(S(=O)(=O)n2cnc(C)c2)ccc1Cl | -20% (inactive)
CC(=O)Nc1ccccc1NC(=O)C/C(C)=N/NC(=O)c1ccc([N+](=O)[O-])c(Cl)c1 | -13% (inactive)
O=C1CN(S(=O)(=O)c2ccccc2)CC(=O)N1CCc1ccccc1 | -6% (inactive)
C=CCNC(=O)c1onc(CSc2ccc(OC)cc2)c1C(=O)O | -11% (inactive)
Cc1ccc(NC(=S)NC(=O)c2sc3ccccc3c2Cl)c(C(=O)O)c1 | -1% (inactive)
O=C(NC(=S)N(Cc1ccccc1)Cc1ccccc1)c1ccccc1F | 32% (active)
C=CCn1c(=S)[nH]c2ccc(Br)cc2c1=O | 10% (active)
S=c1[nH]nc(Nc2ccc(Cl)cc2)s1 | -3% (inactive)
CC1Cc2ccccc2N1C(=S)NC(=O)c1cccc(Br)c1 (centres undefined) | 77% (active)
C=CCNC(=S)NC(=O)c1ccc(C)c(Br)c1 | -8% (inactive)
CC1=Nc2ccc(C)cc2/C1=C/c1c(N)n2c(S(=O)(=O)C(C)C)nsc2nc1=O | -5% (inactive)
COC(=O)Sc1nnc(-c2ccc(Br)cc2)o1 | -2% (inactive)
Cc1ccc(C)c2sc(NC(=O)c3nc4ccccc4s3)nc12 | 35% (active)
Cc1ccc(C)n1-n1c(C)nc2scc(-c3ccccc3)c2c1=O | -20% (inactive)
Cc1cc(C)n2nc(SCC(=O)NC3CCCCC3C)nc2n1 (centres undefined) | -19% (inactive)
O=C(NCC(c1cccs1)N1CCOCC1)c1cc(S(=O)(=O)N2CCOCC2)ccc1F (centres undefined) | -22% (inactive)
Cc1ccc(N=Nc2ccc(O)c3ncccc23)cc1 | 40% (active)
Cn1ncc2c(NNC(=O)Cc3ccccc3)ncnc21 | -13% (inactive)
S=c1nc(-c2ccccc2)c(-c2ccccc2)n[nH]1 | -9% (inactive)
CC(=O)c1c(C)[nH]c(-c2ccccc2)nc1=S | -4% (inactive)
COCCN(C(=O)CSc1nnc(C)n1Cc1ccccc1)c1c(N)n(CC(C)C)c(=O)[nH]c1=O | 1% (active)

SMILES | activity increase over dofetilide control, less the hit threshold
O=C(/C=C/c1ccccc1)CC(=O)c1ccccc1O | 11% (active)
O=C1Nc2ccc(Br)cc2C1Cc1ccccc1F (centres undefined) | -17% (inactive)
COc1ccc(CCNC(=O)C(=O)Nc2ccc3c(c2)OCO3)cc1OC | -22% (inactive)
O=C(O)C1C2CCC(O2)C1C(=O)Nc1ccc(F)c(Cl)c1 (centres undefined) | -7% (inactive)
Cc1cc(-c2nnc(SCC(=O)Nc3ccc(C(F)(F)F)cc3)n2C)no1 | -23% (inactive)
O=C(NCc1cccnc1)Nc1ccc2c(c1)OCO2 | -19% (inactive)
COc1ccc(Br)cc1CNc1ccccc1 | -21% (inactive)
CCOc1ccc(NC(=O)CN(C)C(=O)c2c(-c3c(F)cccc3Cl)noc2C)cc1OCC | -7% (inactive)
Cc1ccccc1NP(=O)(c1ccccc1)c1nc2ccccc2s1 (centres undefined) | -8% (inactive)
CCCCn1nc(NC(=O)COC)c2cc3ccc(C)cc3nc21 | -22% (inactive)
CC1=C(C#N)C(Nc2cc(C)ccn2)(C(F)(F)F)C(=O)N1 (centres undefined) | -10% (inactive)
CCN(CC)CCCN1C(=O)c2oc3ccccc3c(=O)c2C1c1cccs1 (centres undefined) | 28% (active)
COc1cc(OC)cc(-c2nc3ccccc3c(=O)n2OC(=O)c2ccc(Br)cc2)c1 | -26% (inactive)
CCOC(=O)N1CCN(C(=O)CSc2nc3c([nH]c4ccccc43)c(=O)n2CC)CC1 | 0% (inactive)
CCOc1ccc(C(C)NC(=S)NC2CCCCC2)cc1 (centres undefined) | -9% (inactive)
c1ccc(-c2n[nH]c(-c3ccccn3)n2)cc1 | 7% (active)
CCN(CC)c1ccc(NC(=S)NC(=O)c2cccs2)cc1 | 8% (active)
CNC(=O)CSc1nnc(-c2ccco2)n1-c1ccc(C)cc1 | -10% (inactive)
COc1ccccc1NC(=O)C(=O)NNC(=O)COc1ccc2ccccc2c1 | 94% (active)
CCOC(=O)C(C)Sc1nc2c(c(-c3cccs3)c1C#N)CCC2 (centres undefined) | 1% (active)
COC(=O)c1cccc(/C=N/NC(N)=S)c1O | -9% (inactive)
O=C(N1CCOCC1)N1CCC(n2nnc3ccccc32)CC1 | -8% (inactive)
O=C(NC(=S)N1CCN(Cc2ccc3c(c2)OCO3)CC1)c1ccc(Cl)cc1 | 21% (active)
Cn1c(=O)c2sccc2n(Cc2cccc(Br)c2)c1=O | -11% (inactive)
O=C(O)/C=C/C(=O)Nc1ccc(OC(F)(F)F)cc1 | -3% (inactive)
COc1ccc(-c2cc(C(F)(F)F)nc(SCC(=O)NCc3cccs3)n2)cc1 | -18% (inactive)
